Results as given in PubChem BioAssay AID2751 (The Scripps Research Institute Molecular Screening Center, 2010).
The whole screen tested about 320,000 compounds, of which about 2,200 (0.69%) were called active. Rule as the data show it: active = inhibition above about 43%; inactive = the rest. The list comes from a sample in which actives are over-represented; it also holds similar structures and randomly drawn compounds.

Each molecule was assayed against Prolyl endopeptidase-like (Homo sapiens) (UniProt Q4J6C6) (assay: human PREPL activity-probe blockers – biochemical, fluorescence polarization, primary screen (AID 2751;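 also: 0% = enzyme with DMSO and 100% = wells lacking enzyme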)). Conditions: recombinant PREPL, fluorescence polarization activity-based probe; at 5.96 µM; active compounds read high.
Prolyl endopeptidase-like (Homo sapiens), sequence (Q4J6C6 whole entry, looked up): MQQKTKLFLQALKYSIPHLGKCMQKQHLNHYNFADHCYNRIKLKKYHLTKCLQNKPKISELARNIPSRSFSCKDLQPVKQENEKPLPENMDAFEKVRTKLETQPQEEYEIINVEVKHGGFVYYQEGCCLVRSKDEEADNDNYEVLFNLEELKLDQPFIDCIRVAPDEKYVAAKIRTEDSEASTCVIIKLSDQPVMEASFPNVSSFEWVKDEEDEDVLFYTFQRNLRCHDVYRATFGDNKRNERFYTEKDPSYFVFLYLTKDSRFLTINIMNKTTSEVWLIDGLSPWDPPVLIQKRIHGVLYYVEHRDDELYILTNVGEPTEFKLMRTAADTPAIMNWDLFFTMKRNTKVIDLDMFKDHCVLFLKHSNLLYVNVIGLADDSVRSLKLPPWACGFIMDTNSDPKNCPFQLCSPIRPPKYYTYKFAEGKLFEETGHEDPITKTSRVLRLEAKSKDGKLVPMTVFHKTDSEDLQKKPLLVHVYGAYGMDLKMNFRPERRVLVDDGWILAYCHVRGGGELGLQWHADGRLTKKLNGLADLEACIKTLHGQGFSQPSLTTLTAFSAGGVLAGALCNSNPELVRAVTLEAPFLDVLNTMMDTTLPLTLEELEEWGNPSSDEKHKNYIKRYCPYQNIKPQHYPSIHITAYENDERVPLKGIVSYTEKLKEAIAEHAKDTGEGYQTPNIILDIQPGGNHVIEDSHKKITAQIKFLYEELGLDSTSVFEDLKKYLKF

inhibition, active:
O=C(N/N=C/c1cccnc1)c1cc2ccccc2cc1O 63.4%
Cc1ccc(OCC(=O)Nc2ccc(N3CCN(C(=O)c4ccco4)CC3)cc2)c(C)c1 55%
CCC(CO)Oc1cc(NCc2ccccc2)c2ncn(C3CCCC3)c2c1 (centres undefined) 43.8%
O=C(NNc1c2ccccc2nc2ccccc12)c1cc2ccccc2cc1O 68.7%
CC(=O)Nc1ccc(S(=O)(=O)Nc2ccc(N3CCCCC3)cc2)cc1 59.6%
COCCN(CCOC)c1nc(N)c2c(N)nc3c(c2c1C#N)CC(=O)N3Cc1ccc(Cl)cc1 47.7%
CC(C)n1cnc2c(NCc3ccccc3)cc(N[C@@H](CO)Cc3ccccc3)cc21 62%
CN1CCN(c2ccc(NC(=O)COc3ccc(Cl)cc3Cl)cc2)CC1 54.8%
CC(C)CCNc1nc(N2CCCC2)c2c(c1C#N)CCN(C)C2 55.6%
Oc1c(CN2CCN(c3ccc(F)cc3)CC2)cc(Cl)c2cccnc12 53.5%
CCC(=C/c1sc2ccc3ccccc3c2[n+]1C)/C=C1\Sc2ccc3ccccc3c2N1C 90.7%
COc1ccc(NC(C)=O)cc1NC(=O)CN1CCN(C2c3ccccc3-c3ccccc32)CC1 43.8%
COC(=O)Cc1nc2ccccc2[nH]1 47.1%
O=C(OCC(=O)N1CCN(c2ccccc2)CC1)c1ccc([N+](=O)[O-])s1 54.8%
C[N+](C)(CCCCCC[N+](C)(C)CCCN1C(=O)c2cccc3cccc(c23)C1=O)CCCN1C(=O)c2cccc3cccc(c23)C1=O 47.7%
CCN1/C(=C/c2ccc3ccc(C)cc3[n+]2CC)Sc2ccccc21 53.4%
O=C(OCC1O[C@@H](OC(=O)c2cc(O)c(O)c(O)c2)[C@@H](OC(=O)c2cc(O)c(O)c(O)c2)[C@@H](OC(=O)c2cc(O)c(O)c(O)c2)[C@@H]1OC(=O)c1cc(O)c(O)c(O)c1)c1cc(O)c(O)c(O)c1 (some centres undefined) 87.5%
CC(C)(C)Nc1nc(-c2ccccn2)nc2ccccc12 47.1%
Cc1ccc(Nc2ccccc2N)cc1 47.5%

inhibition, inactive:
CN(C(=O)CC1C(=O)NCCN1Cc1ccc2ccccc2c1)C1CCOCC1 (centres undefined) 15.8%
CC(C)C[C@H](CO)Nc1nc(N(C)c2cccc(Cl)c2)c2ncn(C(C)C)c2n1 12.1%
COc1ccccc1OCC(=O)Nc1c2c(nn1-c1ccc(F)cc1)CS(=O)(=O)C2 -4.94%
Cc1cc(-c2nnc(SCC(=O)Nc3ccc(F)cc3)n2N)n[nH]1 -0.73%
Cc1ccc(C(C)NC(=O)Cn2nc(C)c([N+](=O)[O-])c2C)cc1 (centres undefined) 11.6%
Cc1ccc(S(=O)(=O)N2CCN=C2SCc2c(F)cccc2Cl)cc1 11.2%
CCc1cc(=O)oc2cc(C)cc(OCC(=O)N3CCC[C@@H]3C(=O)O)c12 -4.62%
CC1CCN(C2=NC(=O)/C(=C/c3ccc(O)cc3)S2)CC1 12.1%
CN1C(=O)c2cccc3c(N)ccc(c23)C1=O 14.4%
COc1ccc(/C(O)=C2/C(=O)C(=O)N(CC3CCCO3)C2c2ccc(OC)c(OC)c2)cc1 (centres undefined) 1.2%
Cc1ccsc1/C=C1\SC(N2CCOCC2)=NC1=O 5.64%
O=C(CSc1ncnc2sccc12)N1CCN(C(=O)c2cccs2)CC1 6.26%
Cc1noc(C)c1COC(=O)c1cc2ccccc2cc1O 3.42%
CCC(CO)Oc1cc(NC(=O)c2cccc(F)c2)c2ncn(C(C)C)c2c1 (centres undefined) 3.94%
COc1cccc2cc(C(N)=O)/c(=N\NC(=O)c3ccccc3)oc12 -0.47%
COc1ccc2c(c1)CCNC2Cc1ccc(OC)c(O)c1 (centres undefined) 11.1%
CC1CCN(C(=O)c2ccc3c(=O)n4c(nc3c2)CCCCC4)CC1 10.4%
O=C(NCC(=O)N1CCN(c2ccccc2F)CC1)c1cccs1 3.72%
OC(COc1ccc(F)cc1Cl)CN1CCc2ccccc2C1 (centres undefined) 3.81%
Cc1ncn(C23CC4CC(CC(O)(C4)C2)C3)n1 3.85%
CCOC(=O)c1cnc(Nc2nc3ccccc3o2)nc1CSC(=S)N1CCCCC1 -5.51%
COc1cccc(NC(=O)c2nn(C34CC5CC(CC(C5)C3)C4)cc2[N+](=O)[O-])c1 1.65%
Cc1cc(C(=O)NCCc2ccc(Cl)cc2)c(C)o1 6.11%
Cc1ccc(N2CCN(/N=C/c3cccs3)CC2)cc1 10.6%
CC(C)c1ccc(S(=O)(=O)N2CCN(C(C)C(=O)NC3CCCC3)CC2)cc1 (centres undefined) 5.61%
CN=C1SC(CC(=O)Nc2ccc(C(=O)O)cc2)C(=O)N1C (centres undefined) 1.69%
Cc1ccc(S(=O)(=O)c2nc(-c3cccs3)oc2NCc2cccnc2)cc1 8.75%
Nc1ccc(C(=O)Nc2ccccc2N)cc1 -1.77%
Oc1ccccc1-c1cc(-c2ccc(Cl)cc2)n[nH]1 -35.8%
COCCNC(=O)Nc1ccc2nc(-c3ccco3)c(-c3ccco3)nc2c1 39.5%
O=C(NCc1cccnc1)c1ccc(CS(=O)(=O)c2ccc(Br)cc2)o1 -17%
COc1ccc(Cl)cc1NC(=O)CN1CCN(C(=O)N2CCOCC2)CC1 -6.54%
COc1cc(C)cc(CN2CCC(Cc3ccccc3)CC2)c1O -5.3%
O=C1c2ccccc2C(=O)c2c1cccc2N1CCN(CCO)CC1 10%
Cc1ccccc1NC(=O)C1CCCN(C(=O)NCc2ccccc2)C1 (centres undefined) 10.1%
CN(NS(=O)(=O)c1cccs1)c1ncc(C(F)(F)F)cc1Cl -0.65%
CCn1nc(C(=O)NNS(=O)(=O)c2cc(/C=C/C(=O)O)cc(OC)c2OC)c2ccccc2c1=O 1.44%
O=C(OCC1OC(Oc2ccc(O)cc2)C(O)C(O)C1O)c1ccccc1 (centres undefined) 9.62%
O=C(CN(C(=O)c1csnn1)c1ccc(Br)cc1)NC1CCCC1 5.56%
Clc1cccc(CN2COc3c(cc(Cl)c4cccnc34)C2)c1 2.86%
O=C(OCC(=O)N1CCc2ccccc21)c1ccc([N+](=O)[O-])cc1 18%
Cc1cc(OC(C)C(=O)NC2CC(C)(C)NC(C)(C)C2)c2c(C)cc(=O)oc2c1 (centres undefined) 2.31%
O=C(NC1CCCC1)C(=O)c1c[nH]c2ccccc12 9.2%
CCC/C(C)=N\Nc1nc2c(c(=O)n(C)c(=O)n2C)n1C 11.5%
COC(=O)COc1ccc(S(=O)(=O)Nc2ccc(NC(C)=O)cc2)cc1 3.49%
S=C(NCCC1=CCCCC1)Nc1ccccc1 9.47%
COc1ccc(C(=O)C2CCCN(C(=O)c3cnsn3)C2)c(C)c1 (centres undefined) 13.4%
COc1ccccc1C(=O)NCc1nnc(SC(C)C(=O)Nc2nccs2)n1C (centres undefined) -8.82%
O=c1oc(-c2ccccc2NS(=O)(=O)c2ccc(Cl)cc2)nc2ccccc12 6.42%
CC(C)CN(C(=O)CN1CCN(S(=O)(=O)c2ccccc2)CC1)c1c(N)n(CC(C)C)c(=O)[nH]c1=O 9.18%
CN(C)c1nccc(NCc2ccccc2)c1C#N 3.08%
Cc1snc(SCc2c(F)cccc2Cl)c1C#N 10%
O=C(c1ccco1)N1CCN(C(=O)C2CCCN(S(=O)(=O)c3cccc4nsnc34)C2)CC1 (centres undefined) -5.71%
COc1cccc(NC(=O)CN2CCN(CC(=O)Nc3ccccc3Cl)CC2)c1 -3.67%
CCn1c(=S)sc2c(=O)n(CC(=O)Nc3ccc(OC)cc3)c(C)nc21 7.88%
CCC(CO)Oc1cc(NC(=O)c2cccc3ccccc23)c2ncn(C(C)C)c2c1 (centres undefined) 18.7%
Cc1ccc(Nc2nc(Cl)c(C=O)s2)cc1 -3.94%
Cc1ccc(Cl)c(OCC(=O)N(C)CC(=O)Nc2ccc(N3CCOCC3)cc2)c1 -6.09%
CC(OC(=O)c1ccc(S(=O)(=O)N2CCOCC2)cc1)c1ccccc1 (centres undefined) -0.7%
CC(=O)Nc1ccc(NC(=O)C(C)OC(=O)C2CC(=O)N(CCc3ccccc3)C2)cc1 (centres undefined) 12.3%
CCCCN1C(N)=NC[C@@H]1Cc1ccccc1 17.4%
COc1ccc(CNc2ncnc3ccccc23)cc1 -16.5%
NC1=NC[C@@H](Cc2ccc(O)cc2)N1CC1CCCCC1 9.91%
NC(=O)CSc1c[nH]c2ccccc12 7.6%
C=CC(=O)OCCOCCOCCOCCOC(=O)C=C -0.81%
CCOC(=O)N1CCN(S(=O)(=O)c2ccc(-n3cnnn3)cc2)CC1 -0.87%
O=C(NN=Cc1ccc(N2CCOCC2)cc1)c1cc2ccccc2cc1O 19.7%
NC[C@H](Cc1ccccc1)NCCc1cc(C(F)(F)F)cc(C(F)(F)F)c1 -11.6%
COc1cccc2c1OCC(C(=O)NCc1ccc(Cl)cc1Cl)=C2 -4.06%
CC(Sc1nc2c([nH]c3ccccc32)c(=O)n1C)c1ccccc1 (centres undefined) -0.13%
CCCc1cc(=S)n2c([nH]c3ccccc32)c1C#N 16%
COC(=O)[C@]1(Cc2ccccc2)N[C@H](CN(C)S(=O)(=O)c2ccc(OC(F)(F)F)cc2)[C@@H]2C(=O)N(Cc3ccccc3)C(=O)[C@@H]21 8.99%
O=C(CCCCCN1C(=O)c2cccc3cccc(c23)C1=O)NCc1ccco1 5.95%
CCN(CC)CC(=O)Nc1sc2c(c1C(=O)c1ccccc1C)CCC2 5.23%
Cc1n[nH]c(C)c1S(=O)(=O)N1CCCC(C(=O)Nc2ccc(Br)cc2)C1 (centres undefined) -17.7%
